The text below walks through data of PubChem BioAssay (NCATS).

The target of test [1] is Transient receptor potential cation channel subfamily V member 1 (Homo sapiens) (UniProt Q8NER1). The experiment in a line: HTS Assay for Compounds that Act as Enhancers of the Vanilloid Receptor 1 (AID 488979). Also: 0% is about no effect. In a few lines: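 TRPV1-expressing cells loaded with Fluo-8 calcium dye; compounds added and calcium influx read kinetically for 3 min (agonist phase), then capsaicin at EC20 added and read 2 min more for enhancement. Fluorescence ex 480/em 520 nm.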

Test [2] concerns the target Thyrotropin receptor (Homo sapiens) (UniProt P16473). The test is described as follows: qHTS Assay for Antagonists of the Thyroid Stimulating Hormone Receptor (AID 488980). Also: series mostly up to about 58 µM; 0% is about no effect. The gist of the method:
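Cells expressing human TSHR (HEK293) are dispensed in HBSS/HEPES containing 70 uM RO 20-1724, compound is added, then TSH at EC80 (4 nM final). Antibody in lysis buffer follows, 30 minutes at room temperature before HTRF detection.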
Background: qHTS replaces the single test concentration by a dilution series.

For test [3], the target named is D(1A) dopamine receptor (Homo sapiens) (UniProt P21728). The experiment in a line: HTS Assay for Allosteric Agonists of the Human D1 Dopamine Receptor: Primary Screen for Agonists (AID 488981). Also: 0% is about no effect. The gist of the method:
(§1)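 Tetracycline-induced HEK293 T-REx cells force-coupled to calcium signalling were incubated overnight at 30 C and dye-loaded at room temperature. Calcium flux over 180 s after compound addition flagged agonists; a further 180 s read after EC20 dopamine flagged potentiators.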

Test [4] has the same target. The test is described as follows: HTS Assay for Allosteric Agonists of the Human D1 Dopamine Receptor: Primary Screen for Potentiators (AID 488982). Also: 0% is about no effect. The gist of the method: as §1
The target is the same in test [5]. The test is described as follows: HTS Assay for Allosteric Agonists of the Human D1 Dopamine Receptor: Primary Screen for Antagonists (AID 488983).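 Also: calcium flux response to an EC80 dopamine challenge measured with no-wash dye; % is scaled to controls: 0 for no effect and ±100 for the full control effect; nearly all actives have a fitted effect of over 65% in size.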 In a few lines: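 Calcium flux readout, no-wash dye, inducible HEK293 T-REx D1 line (force-coupled). Compound added after 10 s baseline, 180 s kinetic read; then dopamine at EC80, further 180 s read.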
The nature of test [6]: Validation screen for small molecules that induce genotoxicity in human embryonic kidney (HEK293T) cells expressing luciferase-tagged ELG1 (AID 493106). Also: 0% is about no effect. In a few lines:
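qHTS format; 2,000 HEK293T ELG1-luc cells/well; 23 nL compound via pin tool; 16 hr, 37 °C/5% CO2; ONE-Glo, 30 min RT; luminescence read.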

Test [7] concerns the target ATPase family AAA domain-containing protein 5 (Homo sapiens) (UniProt Q96QE3). The test is described as follows: Validation screen for small molecules that inhibit ELG1-dependent DNA repair in human embryonic kidney (HEK293T) cells expressing luciferase-tagged ELG1 (AID 493107).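 Also: cells co-treated with the DNA-damaging agent 5-fluorouridine alongside compound; series mostly up to about 46 µM; % is scaled to controls: 0 for no effect and ±100 for the full control effect; inhibitors lower the ELG1-luciferase luminescence signal; nearly all actives have a fitted effect of over 70% in size.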 The gist of the method:
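ELG1-luciferase HEK293T reporter; 5-fluorouridine + compound/DMSO, 16 hr, 37 °C, 5% CO2; ONE-Glo 30 min RT; luminescence read, qHTS format.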

The target of test [8] is Thyrotropin-releasing hormone receptor (Homo sapiens) (UniProt P34981). The test is described as follows: qHTS for Small Molecule Agonists and Allosteric Enhancers of Human TRH Receptor: Validation Screen for Agonists (AID 493127;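 active = calcium activation more than 3 SD above the typical response in the agonist read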;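 also: intracellular calcium rise by fluo-8 fluorescence before TRH EC20 addition; 0% is about no effect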). Conditions: TRH receptor agonist cell assay; at 2 µM; stronger effect = higher value. The gist of the method:
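Read-out: intracellular calcium release measured kinetically by FDSS (fluo-8, ex 480/em 530 nm), 1 reading/s after a 10-cycle baseline. TRHR cells, 2000/well, cultured 18 h at 33.5C, dye-loaded at room temp. Compound-evoked positive calcium signal flags agonists.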

Test [9] in a line: Nrf2 qHTS screen for inhibitors: Validation (AID 493153; active = well fitted inhibition curve with a large enough effect in the main read-out, with a control signal flat, not every such curve was filed as active). Conditions: Potency: luciferase luminescence; viability change: measured here: cytotoxicity max response. In a few lines: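 Concentration-response test in A549 ARE_Fluc reporter cells (5% FBS OPTI-MEM), compound exposure 18-24 h at 37°C, 5% CO2. Cell viability measured first by CellTiter-Fluor fluorescence; ARE-driven luciferase luminescence then measured as Nrf2 activity.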

The nature of test [10]: qHTS for Inhibitors of Cell Surface uPA Generation: Validation Assay (AID 493164).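 Also: RAW 264.7 macrophage cells exposed to compound for 18 h; 0% is about no effect.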 The gist of the method:
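Compounds are titrated over seven points (2.45 nM–38.3 uM final) onto pre-plated RAW 264.7 cells and incubated for 18 h. Retained intracellular ATP, measured with ATP-Lite, indicates blocked lethal factor entry.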

Test [11] deals with Galactokinase (Homo sapiens) (UniProt P51570). The test is described as follows: qHTS Validation Assay for Inhibitors of Human Galactokinase (GALK) (AID 493189). Also: 0% is about no effect. The gist of the method:
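Compounds were pin-transferred into ATP buffer, then GALK-galactose mix was added (final 5 nM enzyme, 100 uM galactose, 35 uM ATP). After 1 h at room temperature, remaining ATP was measured luminescently.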

Test [12] can be described thus: Validation screen for small molecules that induce DNA re-replication in SW480 colon adenocarcinoma cells (AID 504364). Also: 0% is about no effect. In a few lines:
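Read-out: total Hoechst intensity of nuclei by fluorescence scanning imager; hits raise the fraction of nuclei with elevated DNA content. Cells received compound for 48 hr at 37 C before a 40 min stain.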

Test [13] addresses Peptidyl-prolyl cis-trans isomerase NIMA-interacting 1 (Homo sapiens) (UniProt Q13526). The experiment in a line: qHTS Validation Assay to Find Inhibitors of Pin1 (AID 504536; active = well fitted inhibition curve with a large enough effect in the polarisation, with a control signal flat, not every such curve was filed as active; the % refers to the polarisation; also: potency is read from the fitted curve at half-maximal effect). In a few lines: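 Fluorescence polarization competition: compounds (titration) displace HiFluor-488-labeled Pin1-1b peptide from Pin1 (0.3 uM final) in pH 7.5 HEPES buffer with DTT, 10 min at room temperature; %Activity normalized to no-enzyme wells, curves fitted.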

For test [14], the target named is Phosphoglycerate kinase, glycosomal (Trypanosoma brucei brucei) (UniProt P07378). The test is described as follows: qHTS Validation Assay to Find Inhibitors of Phosphoglycerate Kinase (AID 504547).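 Also: control wells lack PGK and mark full inhibition.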 The gist of the method:
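In TEA buffer (100mM, pH 7.6) containing 5mM MgCl2 and 0.01% Tween-20, the GAPDH-coupled PGK reaction proceeded for 60 minutes at room temperature before a single luminescence reading using Kinase-Glo Plus.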

For test [15], the target named is Ubiquitin carboxyl-terminal hydrolase 1 (Homo sapiens) (UniProt O94782). The test is described as follows: Inhibitors of USP1/UAF1: Pilot qHTS (AID 504865).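 Also: rhodamine fluorescence freed from ubiquitin-rhodamine substrate followed over time; top concentration of the series differs between compounds; % is scaled to controls: 0 for no effect and ±100 for the full control effect; nearly all actives have a fitted effect of over 35% in size.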 The gist of the method:
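Kinetic fluorescence assay: 1nM USP1/UAF1, 15 min compound preincubation, then 150nM Ub-Rho; 480/540 nm.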

A short description of test [16]: qHTS for Inhibitors of ATXN expression: Validation of Cytotoxic Assay (AID 588349). Also: % is scaled to controls: 0 for no effect and ±100 for the full control effect. The gist of the method:
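Cytotoxicity counter-screen: HEK293 cells exposed to compound titrations, 72 hr, 37 degrees C. Read-out is intracellular ATP (CellTiter Glo luminescence) as a viability measure.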

A short description of test [17]: qHTS for Inhibitors of ATXN expression: Validation (AID 588378). Also: series mostly up to about 57 µM; % is scaled to controls: 0 for no effect and ±100 for the full control effect; nearly all actives have a fitted effect of over 75% in size. The gist of the method: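 Validation of ATXN2 expression inhibitors uses a cell-based luciferase fusion reporter in HEK293 cells, with 24 h compound exposure and paired viability (fluorescence) and reporter (luminescence) end-point reads.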
Test [18] concerns the target Tyrosyl-DNA phosphodiesterase 1 (Homo sapiens) (UniProt Q9NUW8). The experiment in a line: Confirmation Assay for Inhibitors of Tyrosyl-DNA Phosphodiesterase (TDP1) (AID 489007). Also: potency is read from the fitted curve at half-maximal effect; nearly all actives have a fitted effect of over 40% in size. Conditions: recombinant human TDP1 enzymatic activity, dose-response. The gist of the method: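 AlphaScreen read-out: streptavidin donor and anti-FITC acceptor beads (10 ug/ml) bind intact substrate, so Tdp1 removal of tyrosine-FITC lowers signal. Enzyme 1 nM, substrate 15 nM, 5 min reaction at room temperature after 15 min compound preincubation.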

The target in test [19] is phosphoglycerate mutase (Leishmania major) (UniProt Q4Q090). The experiment in a line: qHTS Validation Assay to Find Inhibitors of Phosphoglycerate Mutase (AID 504548).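 Also: end-point luminescence from Kinase-GloPlus after the PGAM reaction; series mostly up to about 58 µM; % is scaled to controls: 0 for no effect and ±100 for the full control effect.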 Conditions: Potency: inhibition qHTS. In a few lines:
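L. major PGAM (1.25nM final) was added to substrate buffer and pinned compound, incubated 45 minutes at room temperature, then Kinase-GloPlus added; luminescence read after 10 minutes. Buffer: 100 mM TEA pH 7.6, 5 mM MgCl2, 0.01% Tween-20.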

Results filed as inconclusive are left out. Calls of active or inactive are those of the source. Unless noted, calls follow the shape of the dose curve; as a rule, active = well fitted curve in the direction sought with a large enough effect; inconclusive = small, poorly fitted or top-dose-only effect, or another doubt; inactive = no such curve, though single readings can be large; an effect the other way counts as inactive or inconclusive.

phosphoglycerate mutase (Leishmania major), sequence (Q4Q090 1-553): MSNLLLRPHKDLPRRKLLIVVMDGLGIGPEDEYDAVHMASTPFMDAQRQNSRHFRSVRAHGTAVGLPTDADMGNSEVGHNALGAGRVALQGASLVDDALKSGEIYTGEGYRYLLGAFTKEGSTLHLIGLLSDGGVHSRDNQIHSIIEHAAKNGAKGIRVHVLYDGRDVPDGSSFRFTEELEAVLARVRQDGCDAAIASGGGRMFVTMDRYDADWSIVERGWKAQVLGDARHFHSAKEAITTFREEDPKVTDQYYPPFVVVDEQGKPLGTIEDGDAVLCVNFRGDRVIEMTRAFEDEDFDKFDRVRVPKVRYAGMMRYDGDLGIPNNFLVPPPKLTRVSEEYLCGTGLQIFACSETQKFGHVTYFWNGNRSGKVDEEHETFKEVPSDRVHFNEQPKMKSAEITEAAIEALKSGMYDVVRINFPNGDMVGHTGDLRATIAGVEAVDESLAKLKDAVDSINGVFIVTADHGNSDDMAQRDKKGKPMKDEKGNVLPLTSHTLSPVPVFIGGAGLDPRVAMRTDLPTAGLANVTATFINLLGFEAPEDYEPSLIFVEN
ATPase family AAA domain-containing protein 5 (Homo sapiens), sequence (Q96QE3 whole entry, looked up, the tested form may be a part): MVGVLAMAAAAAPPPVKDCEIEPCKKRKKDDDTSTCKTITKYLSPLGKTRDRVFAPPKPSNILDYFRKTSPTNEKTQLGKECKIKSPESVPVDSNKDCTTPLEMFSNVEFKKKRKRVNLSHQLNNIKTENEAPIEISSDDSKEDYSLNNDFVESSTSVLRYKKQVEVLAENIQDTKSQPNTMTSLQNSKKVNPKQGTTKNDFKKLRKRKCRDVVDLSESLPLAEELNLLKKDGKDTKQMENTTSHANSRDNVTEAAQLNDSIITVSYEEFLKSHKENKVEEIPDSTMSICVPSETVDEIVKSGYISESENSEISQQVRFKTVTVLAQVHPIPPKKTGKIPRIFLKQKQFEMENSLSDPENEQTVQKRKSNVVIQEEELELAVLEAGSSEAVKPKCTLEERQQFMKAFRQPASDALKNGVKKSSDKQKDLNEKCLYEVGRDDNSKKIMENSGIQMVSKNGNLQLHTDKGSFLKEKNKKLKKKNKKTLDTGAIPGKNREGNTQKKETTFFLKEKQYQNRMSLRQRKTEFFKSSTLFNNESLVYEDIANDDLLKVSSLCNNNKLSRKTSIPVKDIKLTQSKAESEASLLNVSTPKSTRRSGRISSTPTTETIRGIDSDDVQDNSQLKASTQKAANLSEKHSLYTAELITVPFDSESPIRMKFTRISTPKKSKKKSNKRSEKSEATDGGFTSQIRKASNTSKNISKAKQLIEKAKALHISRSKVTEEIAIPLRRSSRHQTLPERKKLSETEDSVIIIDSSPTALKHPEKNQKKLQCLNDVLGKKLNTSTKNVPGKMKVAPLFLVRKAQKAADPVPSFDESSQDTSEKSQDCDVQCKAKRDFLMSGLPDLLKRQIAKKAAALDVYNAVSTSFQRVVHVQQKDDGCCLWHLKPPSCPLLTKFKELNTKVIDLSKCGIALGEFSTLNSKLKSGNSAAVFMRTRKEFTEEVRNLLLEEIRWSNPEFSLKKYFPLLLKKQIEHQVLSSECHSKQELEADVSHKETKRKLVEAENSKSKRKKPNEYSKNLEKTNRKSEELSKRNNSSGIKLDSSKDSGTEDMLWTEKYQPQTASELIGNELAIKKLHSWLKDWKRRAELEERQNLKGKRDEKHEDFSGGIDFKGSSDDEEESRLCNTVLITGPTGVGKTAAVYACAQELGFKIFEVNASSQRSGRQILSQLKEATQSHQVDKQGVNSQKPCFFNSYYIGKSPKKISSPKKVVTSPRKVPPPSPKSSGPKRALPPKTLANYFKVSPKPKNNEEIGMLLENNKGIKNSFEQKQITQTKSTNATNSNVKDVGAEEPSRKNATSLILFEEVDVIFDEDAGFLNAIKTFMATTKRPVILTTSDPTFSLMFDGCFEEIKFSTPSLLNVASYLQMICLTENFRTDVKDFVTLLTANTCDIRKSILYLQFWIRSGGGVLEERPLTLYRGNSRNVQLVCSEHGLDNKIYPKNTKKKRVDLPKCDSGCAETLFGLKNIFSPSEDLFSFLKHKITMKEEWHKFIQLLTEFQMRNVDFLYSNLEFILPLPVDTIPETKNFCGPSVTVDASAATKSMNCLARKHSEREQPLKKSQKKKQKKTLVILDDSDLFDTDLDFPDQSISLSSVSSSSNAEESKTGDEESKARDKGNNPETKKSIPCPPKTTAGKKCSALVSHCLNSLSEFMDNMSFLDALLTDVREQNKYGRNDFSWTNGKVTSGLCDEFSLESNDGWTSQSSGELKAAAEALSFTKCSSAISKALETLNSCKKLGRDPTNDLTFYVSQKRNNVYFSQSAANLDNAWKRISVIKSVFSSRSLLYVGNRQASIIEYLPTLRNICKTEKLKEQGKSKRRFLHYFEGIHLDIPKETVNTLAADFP
Thyrotropin receptor (Homo sapiens), sequence (P16473 whole entry, looked up): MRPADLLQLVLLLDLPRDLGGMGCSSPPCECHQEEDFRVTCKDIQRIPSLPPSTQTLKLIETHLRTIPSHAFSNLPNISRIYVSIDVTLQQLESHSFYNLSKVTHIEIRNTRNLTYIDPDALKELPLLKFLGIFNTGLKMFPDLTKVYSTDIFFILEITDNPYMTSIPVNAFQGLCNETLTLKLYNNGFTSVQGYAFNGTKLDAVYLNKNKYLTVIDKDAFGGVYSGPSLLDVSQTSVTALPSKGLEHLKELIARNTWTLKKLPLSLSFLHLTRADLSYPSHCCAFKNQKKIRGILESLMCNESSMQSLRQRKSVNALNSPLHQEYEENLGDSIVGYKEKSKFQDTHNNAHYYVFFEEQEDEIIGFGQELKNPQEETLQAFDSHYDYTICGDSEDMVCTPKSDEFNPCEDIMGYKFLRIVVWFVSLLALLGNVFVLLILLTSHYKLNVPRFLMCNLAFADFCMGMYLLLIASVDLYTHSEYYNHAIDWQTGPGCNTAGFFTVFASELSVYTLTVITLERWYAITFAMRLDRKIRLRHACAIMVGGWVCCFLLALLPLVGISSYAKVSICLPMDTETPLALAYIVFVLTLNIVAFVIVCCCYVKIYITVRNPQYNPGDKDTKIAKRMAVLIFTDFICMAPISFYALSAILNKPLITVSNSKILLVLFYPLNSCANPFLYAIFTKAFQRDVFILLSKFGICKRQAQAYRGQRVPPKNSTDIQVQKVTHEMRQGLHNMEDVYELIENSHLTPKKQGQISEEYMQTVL
Phosphoglycerate kinase, glycosomal (Trypanosoma brucei brucei), sequence (P07378 whole entry, looked up): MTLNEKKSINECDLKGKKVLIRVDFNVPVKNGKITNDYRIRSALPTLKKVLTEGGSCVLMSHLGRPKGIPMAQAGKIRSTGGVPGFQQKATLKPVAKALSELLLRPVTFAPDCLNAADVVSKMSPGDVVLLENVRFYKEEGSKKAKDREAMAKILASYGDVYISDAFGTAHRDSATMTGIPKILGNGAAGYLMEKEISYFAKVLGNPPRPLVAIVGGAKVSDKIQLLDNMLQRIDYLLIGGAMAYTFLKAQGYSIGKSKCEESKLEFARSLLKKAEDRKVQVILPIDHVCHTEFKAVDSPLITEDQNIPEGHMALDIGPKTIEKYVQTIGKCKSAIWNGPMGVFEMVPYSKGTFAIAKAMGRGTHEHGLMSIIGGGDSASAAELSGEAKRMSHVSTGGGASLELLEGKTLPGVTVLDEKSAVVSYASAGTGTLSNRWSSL
Ubiquitin carboxyl-terminal hydrolase 1 (Homo sapiens), sequence (O94782 whole entry, looked up): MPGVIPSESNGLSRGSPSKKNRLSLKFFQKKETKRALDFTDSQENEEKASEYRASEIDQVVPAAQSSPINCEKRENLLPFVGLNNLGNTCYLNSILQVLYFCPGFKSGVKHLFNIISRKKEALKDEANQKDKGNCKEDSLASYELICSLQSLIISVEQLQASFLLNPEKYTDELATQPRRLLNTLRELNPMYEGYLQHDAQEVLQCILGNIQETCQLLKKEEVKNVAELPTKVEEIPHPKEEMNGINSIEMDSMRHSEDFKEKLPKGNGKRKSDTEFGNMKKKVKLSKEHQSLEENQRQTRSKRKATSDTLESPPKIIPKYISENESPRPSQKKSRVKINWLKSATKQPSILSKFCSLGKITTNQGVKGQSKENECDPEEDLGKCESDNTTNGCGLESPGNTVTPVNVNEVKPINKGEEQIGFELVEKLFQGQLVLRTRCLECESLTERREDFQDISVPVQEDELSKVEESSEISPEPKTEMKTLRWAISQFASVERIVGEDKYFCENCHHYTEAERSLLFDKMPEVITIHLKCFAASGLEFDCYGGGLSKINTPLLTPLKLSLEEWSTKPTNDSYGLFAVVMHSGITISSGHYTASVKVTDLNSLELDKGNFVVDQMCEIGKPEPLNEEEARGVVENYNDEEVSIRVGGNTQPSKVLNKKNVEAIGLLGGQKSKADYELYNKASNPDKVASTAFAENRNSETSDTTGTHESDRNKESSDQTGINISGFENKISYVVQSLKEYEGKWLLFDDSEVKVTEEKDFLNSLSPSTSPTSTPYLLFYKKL
Peptidyl-prolyl cis-trans isomerase NIMA-interacting 1 (Homo sapiens), sequence (Q13526 whole entry, looked up): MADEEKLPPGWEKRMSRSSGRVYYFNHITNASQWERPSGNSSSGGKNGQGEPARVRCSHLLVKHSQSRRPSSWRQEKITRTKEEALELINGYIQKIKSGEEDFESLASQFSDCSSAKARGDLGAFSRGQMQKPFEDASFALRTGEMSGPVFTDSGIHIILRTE
Thyrotropin-releasing hormone receptor (Homo sapiens), sequence (P34981 whole entry, looked up): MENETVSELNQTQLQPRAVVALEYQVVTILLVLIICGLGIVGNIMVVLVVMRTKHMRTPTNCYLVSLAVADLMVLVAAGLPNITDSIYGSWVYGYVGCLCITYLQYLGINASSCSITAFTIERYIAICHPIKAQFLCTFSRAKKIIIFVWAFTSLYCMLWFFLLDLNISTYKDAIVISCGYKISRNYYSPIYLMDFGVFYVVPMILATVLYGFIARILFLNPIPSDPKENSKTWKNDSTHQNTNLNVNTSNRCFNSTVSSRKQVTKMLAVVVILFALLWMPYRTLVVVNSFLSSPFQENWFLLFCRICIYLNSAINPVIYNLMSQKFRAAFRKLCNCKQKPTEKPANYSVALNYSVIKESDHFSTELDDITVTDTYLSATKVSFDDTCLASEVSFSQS

Turning to `NC1(C(=O)O)CC1`, the result in test [1], in test [2] and in [10] was inactive. Further, the Potency result in test [3], in test [4], in test [5], in [6], in test [7] and in test [9] was “inactive” each time. In addition, the Potency result in test [11], in test [12], in test [13], in test [14], in test [15] and in test [16] was “inactive” throughout. In test [17], the Potency result is “inactive”. For the same compound, the activation in test [8] was 0.688% (inactive). In test [9], the viability change amounted to 4.01%.
Turning to `NC(=O)c1cc[n+](CC2=C(C(=O)O)N3C(=O)[C@@H](NC(=O)[C@@H](c4ccccc4)S(=O)(=O)[O-])[C@H]3SC2)cc1`, the result in test [1], in [2] and in test [10] was inactive. Also, the Potency entry in [3], in test [4], in [5], in test [6], in test [7] and in [9] was “inactive” in each case. Besides, the Potency result in [11], in [12], in [19], in test [15], in [16] and in test [17] was “inactive” throughout. In addition, the Potency in test [18] is 4.47 µM (active); in [13], 9.53 µM (active). Further, the activation in test [8] is 13.1% (inactive). The compound further registered a viability change in test [9] of 3.59%.
For `Nc1ncnc2c1ncn2C1CCCO1` (stereo not given), the outcome in [1], in [2] and in [10] was inactive. Moreover, the Potency entry in test [3], in test [4], in test [5], in test [6], in test [7] and in test [9] was “inactive” in each case. For the same compound, the Potency entry in test [11], in test [12], in test [13], in test [14], in test [15] and in [16] was “inactive” throughout. The Potency entry in test [17] was “inactive”. The activation in [8] was -0.25% (inactive). Also, the viability change in test [9] turned out to be 12.1%.
On to `c1ccc2nc(C3=NCCN3)ccc2c1`, for which the result in test [1], in test [2] and in test [10] was inactive. Moreover, the Potency result in [3], in [4], in test [5], in test [6], in [7] and in [9] was “inactive” each time. Moreover, the Potency result in test [11], in test [12], in test [13], in test [14], in test [19] and in test [15] was “inactive” each time. Besides, the Potency result in test [16] and in test [17] was “inactive” in each case. Also, in [8], the activation is 0.0625% (inactive). In [9], this compound returned a viability change of 1.31%.
Consider `O=C(O)/C(=C/c1c(C(=O)O)[nH]c2cc(Cl)cc(Cl)c12)c1ccccc1`, for which the outcome in test [1], in test [2] and in test [10] was inactive. The Potency result in test [3], in test [4], in test [5], in test [6], in [7] and in test [9] was “inactive” throughout. For the same compound, the Potency entry in test [11], in test [12], in test [13], in test [14], in test [19] and in [15] was “inactive” throughout. Further, the Potency entry in [16] and in [17] was “inactive” in each case. Besides, the activation in test [8] was 1.12% (inactive). The compound further had a viability change in test [9] of 4.57%.
As for `O=C(O)/C=C/c1ccc(O)c(O)c1`, the result in test [1], in [2] and in [10] was inactive. In addition, the Potency entry in test [3], in test [4], in test [5], in [6], in test [7] and in test [9] was “inactive” in each case. In addition, the Potency entry in test [11], in test [12], in test [13], in test [19], in [15] and in test [16] was “inactive” throughout. In addition, the Potency entry in test [17] was “inactive”. The activation in test [8] is 0.25% (inactive). In [9], this compound returned a viability change of 3.15%.
On to `CO/N=C(\C(=O)N[C@@H]1C(=O)N2C(C(=O)O)=C(CSc3nc(=O)c(O)nn3C)CSC12)c1csc(N)n1` (stereo not given in full), for which the result in test [1], in [2] and in [10] was inactive. The Potency entry in [3], in [4], in test [5], in [6], in test [7] and in test [9] was “inactive” each time. Moreover, the Potency result in [11], in [12], in [14], in test [19], in [15] and in test [16] was “inactive” each time. In [17], the Potency result is “inactive”. The Potency in test [18] was 3.16 µM (active). In test [8], the activation was 1.12% (inactive). Also, the viability change in [9] came out at 3.25%.
